FLuc modulator – firefly luciferase modulation, counter-screen for miR-21 project. Potency, µM (doses to about 57.5 µM), without a hit: at the top dose activity change, negative = inhibition, most hits filed as inhibitors. P08659. AID 588342. hit rate 6.9% among 360,000. purified FLuc, Km substrates, luminescence inhibition;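 also: plate controls were vehicle for no effect and reference inhibitor for full effect; nearly all actives have a fitted effect of over 55% in size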
Target sequence (P08659 whole entry, looked up): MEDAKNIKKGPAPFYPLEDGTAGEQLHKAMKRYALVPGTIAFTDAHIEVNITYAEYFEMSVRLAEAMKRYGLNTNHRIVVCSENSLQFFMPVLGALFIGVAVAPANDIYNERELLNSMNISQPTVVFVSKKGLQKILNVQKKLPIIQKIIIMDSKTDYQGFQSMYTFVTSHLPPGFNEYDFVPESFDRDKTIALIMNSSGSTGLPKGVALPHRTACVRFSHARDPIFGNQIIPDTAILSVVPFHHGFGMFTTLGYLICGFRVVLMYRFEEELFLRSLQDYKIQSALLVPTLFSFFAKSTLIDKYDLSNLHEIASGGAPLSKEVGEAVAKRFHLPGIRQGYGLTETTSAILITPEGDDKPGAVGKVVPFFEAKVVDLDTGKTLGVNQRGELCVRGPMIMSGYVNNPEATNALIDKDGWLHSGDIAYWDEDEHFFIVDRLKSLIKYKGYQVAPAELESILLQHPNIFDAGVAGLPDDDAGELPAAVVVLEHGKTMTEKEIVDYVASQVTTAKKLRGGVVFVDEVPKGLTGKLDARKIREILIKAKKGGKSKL
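Biochemical qHTS of compounds, final roughly 60 µM downward over six points, against 10 nM purified firefly luciferase using Km concentrations of substrates (10 uM D-luciferin, 10 uM ATP) in Tris acetate pH 7.5 buffer; luminescence output.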
ELG1 genotoxic – genotoxicity induction in ELG1-luciferase HEK293T cells | HEK293T ELG1-luciferase reporter, luminescence, 16 h | Potency, µM (top dose mostly 46 µM), for inactives: at the top dose activity change, positive = activation, hits mostly activators | hit rate 1.3% among 330,000 | AID 504466; also: % of control where 0% means no effect; nearly all actives have a fitted effect of over 60% in size
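16 hr compound incubation (37 °C, 5% CO2) of HEK293T cells carrying luciferase-tagged ELG1; luciferase then measured by ONE-Glo luminescence after 30 min at RT.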
NPC1 promoter act – NPC1 promoter activation | Huh7 NPC1 promoter luciferase reporter, 24 h | Potency, µM (highest dose often 9.22 µM), for the others: top-dose activation, hits mostly activators | hit rate 2.4% among 320,000 | AID 485313; also: % of control where 0% means no effect; nearly all actives have a fitted effect of over 60% in size
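Luminescence from an NPC1 promoter-driven luciferase reporter in stably transfected Huh7 cells was measured after 24 h compound treatment at 37 °C, followed by 10 min ambient incubation with luciferase detection reagent.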
Rab9 prom act – activates the Rab9 promoter; Huh7 Rab9 promoter-luciferase reporter, luminescence, 24 h; Potency, µM (top dose mostly 9.22 µM), for inactives: at the top dose activation, negative = inhibition, hits mostly activators; hit rate 2.8% among 320,000; AID 485297; also: % of control where 0% means no effect; nearly all actives have a fitted effect of over 60% in size
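Cell-based reporter: Huh7 stable for Rab9 promoter-driven luciferase, plated in reduced-serum medium with 10% FBS at 1500 cells/well, compound-treated 24 h at 37 °C, luminescence read after 10 min reagent.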
SMN2 splice up – increases expression of the SMN2 splice variant; Potency, µM (top dose mostly 46.1 µM), without a hit: at the top dose activity change, positive = activation, hits mostly activators; hit rate 2.8% among 210,000; HEK293 SMN2-luciferase splicing reporter, luminescence, 30-36 h; also: % of control where 0% means no effect; nearly all actives have a fitted effect of over 55% in size
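HEK293 cells carry an SMN2 […]–luciferase reporter in which exon 7 inclusion puts luciferase in frame. Cells were plated 10-12 h before compound addition, then incubated 30-36 h at 37C. ONE-Glo luminescence was read; sodium butyrate at 4.5 mM final served as control.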
ELG1 repair inh – inhibitors of ELG1-dependent DNA repair in HEK293T cells; HEK293T ELG1-luciferase reporter, luminescence, 16 h; DNA damage induced by 5-fluorouridine; hit rate 2.3% among 330,000; Potency, µM (doses to about 46.1 µM), inactives show at the highest dose activity change, negative = inhibition, most hits filed as inhibitors; AID 504467; also: % is scaled to controls: 0 for no effect and ±100 for the full control effect; nearly all actives have a fitted effect of over 55% in size
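HEK293T cells expressing luciferase-tagged ELG1 (2,000/well) received 5-Fluorouridine plus compound or DMSO for 16 hr at 37 °C. Luciferase was read by ONE-Glo luminescence after 30 min at room temperature.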
Active calls of the source: *; ? = inconclusive; nt = no result given; [ ] = dose if it differs, or a comment. Sampled rows, rich in hits. Any-hit rate of the full collection: about 9.2%. Calls follow the shape of the dose curve; as a rule, active = well fitted curve in the direction sought with a large enough effect; inconclusive = small, poorly fitted or top-dose-only effect, or another doubt; inactive = no such curve, though single readings can be large; an effect the other way counts as inactive or inconclusive. Potency is read from the fitted curve at half-maximal effect.

SMILES	FLuc modulator	ELG1 genotoxic	NPC1 promoter act	Rab9 prom act	SMN2 splice up	ELG1 repair inh
COc1ccc2nc(NC(=O)c3ccco3)sc2c1	0.536µM*	0.58µM*	0.316µM*	0.112µM*	nt	?
COc1cc(C=O)ccc1OCCCOc1ccccc1C(=O)O	1.9µM*	-3.1%	?	?	13.9%	?
COc1cc(/C=N/NC(=O)c2csc3c2CCCC3)cc(OC)c1O	-19.2%	-1.1%	7.0%	-0.4%	7.8%	-0.6%
COc1ccc(NC(=O)CS(=O)c2ccc(Br)cc2)cc1 (stereo not drawn)	2.0%	2.2%	-4.0%	-0.7%	nt	3.8%
COc1cccc(OCc2cc(C(=O)N(C)CCOc3ccc(C)cc3)no2)c1	13.5µM*	?	3.55µM*	2.82µM*	nt	?
O=c1c2ccc([N+](=O)[O-])cc2ncn1CCOc1ccc(Cl)cc1	-2.1%	-16.0%	-0.9%	0.1%	-9.9%	?
Cc1cc(OCC(=O)N2CCCCCC2)ccc1[N+](=O)[O-]	16.9µM*	?	?	?	12.6µM*	?
O=C(Nc1cccc(Cl)c1)Nc1ccc2nccnc2c1	19µM*	-1.8%	2.82µM*	2.24µM*	nt	?
COc1ccc(-c2c(C#N)c(SCC(=O)Nc3ccccc3C)nc(C)c2C(=O)Nc2ccccc2)cc1OC	-7.5%	nt	nt	nt	-2.2%	nt
Nc1nncn1C(=O)CCCOc1ccc(Cl)cc1Cl	9.53µM*	3.1%	-3.2%	0.9%	-1.6%	10.9%
CCN(CC)C(=O)Oc1ccc2c(c1)O/C(=C\c1ccco1)C2=O	3.01µM*	12.2%	?	?	nt	?
COCC(=O)N1CCC2(CCCN(c3ncccn3)C2)CC1	nt	nt	nt	nt	-8.1%	nt
CC(=O)c1ccc(NS(=O)(=O)c2ccc(C)cc2)cc1	0.9%	5.4%	1.2%	-0.5%	-13.3%	22.6%
COC(=O)[C@@H]1C[C@]2(OC(=O)c3ccccc3)C=CC(=O)C[C@@H]2N1C(=O)OCc1ccccc1	-15.0%	-15.0%	4.3%	-15.3%	-26.9%	14.6µM*
COc1ccc(-n2nc(C(=O)N(C)c3cccc(C(F)(F)F)c3)c3c4ccccc4n(C)c3c2=O)cc1	1.1%	nt	nt	nt	-1.9%	nt
COc1cc(CN2CCCC(N3CCN(c4ccccc4C)CC3)C2)ccc1O (stereo not drawn)	1.0%	-4.1%	-5.6%	0.3%	nt	-19.7%
COC(=O)/C=C/COc1ccccc1[N+](=O)[O-]	21.3µM*	15.4%	23.6%	?	9.2%	?
C=CCNc1oc(-c2ccc(OC)cc2)nc1C#N	8.49µM*	14.6µM*	?	2.82µM*	?	?
CCN(CC)S(=O)(=O)c1ccc2c(c1)c(=O)c(C(=O)NCCc1ccc(OC)c(OC)c1)cn2C	-1.6%	5.3%	-2.9%	-0.3%	-4.4%	-28.0%
CCCCc1nc2c(c3c1C[C@H](C)OC3)CN(S(=O)(=O)CCCC)CC2	nt	nt	nt	nt	-0.3%[9.22 µM]	nt
CC(/C=N/NC(=O)c1ccc2nc(C)[nH]c2c1)=C\c1ccccc1	8.49µM*	-6.0%	2.1%	-1.3%	16.9%	-5.7%
CCOc1ccc(/C=C2/Sc3ccc(C(=O)NCC4CCCO4)cc3N(C)C2=O)cc1OC (stereo not drawn)	-19.8%	1.1%[9.26 µM]	-4.2%	-1.2%	nt	18.3µM*
COc1cc(C(=O)Nc2cc(C)c(OCC(=O)N3CCOCC3)c(C)c2)cc(OC)c1OC	4.0%	9.3%	-3.8%	1.9%	nt	13.8%
O=C(Oc1ccc(-c2ccccc2)cc1)C1C2CCCCC21 (stereo not drawn)	4.78µM*	16.7%	-4.1%	-4.6%	4.9%	-1.0%
CCOCCCNC(=O)c1cc2c(-c3ccc(Cl)cc3)nn(C)c2s1	-1.6%	-15.3%	-12.6%	-18.0%	-9.5%	20.6µM*
CN(C)c1ccc(N=Nc2ccccc2C(=O)OCC(=O)Nc2ccccc2C(F)(F)F)cc1	9.53µM*	7.4%	-1.4%	24.4%	26.5%	17.2%
CS(=O)(=O)Nc1ccccc1C(=O)Nc1ccccc1C(=O)N1CCCC1	4.3%	-5.7%	3.7%	1.5%	nt	-6.1%
CN(CCC#N)c1ccc(/C=C(\C#N)c2ccccn2)cc1	1.51µM*	0.651µM*	0.501µM*	0.501µM*	1µM*	?
Cc1ccc(C(=O)Nc2ccc3c(c2)n(C)c(=O)c(=O)n3C)cc1	?	nt	nt	nt	-6.2%	nt
Cc1ccc(N=Nc2c(O)ccc3cc(S(=O)(=O)O)ccc23)cc1	nt	nt	nt	nt	-5.5%[9.22 µM]	nt

Screens deposited in PubChem BioAssay by National Center for Advancing Translational Sciences (NCATS).
